Screening data (PubChem)
PTK2B oligo ant: antagonists of human Pyk2 oligomerization. Q14289. Q293 cells, Pyk2 FERM NanoBiT luminescence; stronger effect = lower value. z-score (the deposit names both 25 µM and 10 µM). hit rate 0.83% among 99,000. AID 1347419;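 active = Z-score of -3 or lower, scaled per plate to the spread of control and sample wells; inactive = z-score above -3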;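 note: negative z-score means lost luminescence so less FERM oligomerization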
CYP2C9 inhib: inhibitors of human CYP2C9 | P11712 | CYP2C9 Supersomes, luciferin-H conversion, luminescence | inhibition, % at 5 µM | hit rate 20% among 96,000;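 active = blocking of liver enzyme CYP2C9 beyond about 50% at 5 µM, limit read from the data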
Target sequence (P11712 whole entry, looked up): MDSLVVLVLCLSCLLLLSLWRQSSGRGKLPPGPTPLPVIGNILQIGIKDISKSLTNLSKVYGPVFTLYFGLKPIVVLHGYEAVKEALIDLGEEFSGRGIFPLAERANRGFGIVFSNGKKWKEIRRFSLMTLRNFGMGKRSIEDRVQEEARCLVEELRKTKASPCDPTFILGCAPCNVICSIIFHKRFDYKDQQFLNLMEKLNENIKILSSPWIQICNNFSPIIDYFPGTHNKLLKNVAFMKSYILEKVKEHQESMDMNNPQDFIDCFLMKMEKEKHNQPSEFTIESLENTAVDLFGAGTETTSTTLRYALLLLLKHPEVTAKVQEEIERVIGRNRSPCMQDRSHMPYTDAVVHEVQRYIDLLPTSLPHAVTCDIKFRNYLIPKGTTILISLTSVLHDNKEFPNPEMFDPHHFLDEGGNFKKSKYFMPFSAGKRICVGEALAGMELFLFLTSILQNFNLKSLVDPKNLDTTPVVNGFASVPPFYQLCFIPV
CYP2C19 activ: cytochrome P450 2C19 (human) activation; activation factor at 5 µM; P33261; 96,000 tested, under 10 active; recombinant CYP2C19, luciferin-H EGE luminescence; stronger effect = higher value; 0 = fully inhibited enzyme, 1 = untreated enzyme;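 active = activation factor of at least 2 at 5 µM in the primary screen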;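 note: 0 = wells with 2.5 mM tranylcypromine and 1 = vehicle-only wells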
CYP2C9 act: activators of human CYP2C9; P11712; recombinant CYP2C9, luciferin-H conversion, luminescence; stronger effect = higher value; factor 1 = untreated enzyme, 0 = blocked; activation factor at 5 µM; hit rate 1.4% among 96,000; AID 1024;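 active = activation factor of 2 or more for CYP2C9 at a 5 µM dose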;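 note: 0 = sulfaphenazole-blocked wells and 1 = vehicle-only wells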
CYP2C19 inhib: blocks human cytochrome P450 2C19. P33261. CYP2C19 Supersomes, luciferin-H EGE luminescence, 30 min. inhibition, % at 5 µM. hit rate 21% among 96,000;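 active = CYP2C19 inhibition above a set limit at 5 µM in the primary screen, cut at about 50% in these data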;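 note: plate controls were negative control wells for no effect and 2.5 mM tranylcypromine positive control for full effect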
* = called active by the depositor; x = no result shown. The list is not random: actives were taken first. Their share in the collection is about 28%.

SMILES	PTK2B oligo ant	CYP2C9 inhib	CYP2C19 activ	CYP2C9 act	CYP2C19 inhib
COC(=O)c1ccc(CSc2nnc(-c3ccncc3)o2)o1	0.19	76*	0.1	0.2	91*
CS(=O)(=O)N(CC(=O)NCCSc1ccccc1)c1ccc2c(c1)OCO2	-0.33	64*	0.2	0.4	76*
CCOC(=O)c1sc2nccc(N(C)C)c2c1N=CNOC	-0.28	50*	0.9	0.5	6
Cc1nn(-c2nc3ccccc3[nH]2)c(N)c1-c1ccc(Cl)cc1	-1.8	15	1	0.9	0
Cc1cc(C)nc(N2CCN(c3nc(C)cc(C)n3)CC2)n1	x	-11	1.1	1.1	-13
Cc1cc(C)n2nc(NCc3cccc(Br)c3)nc2n1	-0.2	25	0.4	0.7	64*
CCn1c(COc2ccccc2C)nnc1SCC(=O)Nc1ccc2c(c1)OCCO2	-0.78	1	1	1	0
CCOc1cccc(C(=O)Nc2nnc(-c3ccco3)s2)c1	0.3	-105	0.8	2.1*	18
COC(=O)C1=C(C(C)=O)C(c2ccc(C)cc2)n2nnnc2N1 (stereo not drawn)	-0.11	15	0.9	0.9	12
CCCCS(=O)Cc1ccccc1 (stereo not drawn)	0.17	-42	1.1	1.4	-9
CC(=O)c1cccc(N(C(=O)c2ccco2)C(C(=O)NC2CCCC2)c2ccncc2)c1 (stereo not drawn)	1.1	16	0.8	0.8	20
O=C(NC1CCCCC1)C(c1cccs1)N(C(=O)c1ccco1)c1ccc2c(c1)OCCO2 (stereo not drawn)	-1.7	x	x	x	x
COCCn1cnnc1SCC(=O)c1ccc(S(=O)(=O)N2CCCC2)cc1	-0.88	49	0.4	0.5	57*
O=C(NCc1ccco1)C1CC2CCC1C2 (stereo not drawn)	-0.13	2	0.7	1	26
CCOCCCN(C(=O)c1ccco1)C(C(=O)NC1CCCC1)c1cccc(OC)c1OC (stereo not drawn)	0.21	37	0.7	0.6	28
Cc1ccc(C(=O)Nc2ccc(Cc3ccncc3)cc2)cc1[N+](=O)[O-]	-0.05	90*	0.1	0.1	91*
O=[N+]([O-])c1ccc(/C=N/Nc2nc(N3CCCCC3)nc(N3CCCCC3)n2)o1	0.41	-4	0.9	1	6
COc1ccc(-c2nc(Cn3c(SCc4ccccc4F)nc4ccncc43)c(C)o2)cc1	x	73*	0	0.3	97*
Cc1cc(C)n(CC2CC(=O)N(c3ccc(Cl)c(Cl)c3)C2=O)n1 (stereo not drawn)	-0.86	77*	0	0.2	99*
CS(=O)(=O)N1CCC(C(=O)Nc2c(F)cccc2F)CC1	-0.21	-2	0.9	1	6
Cc1ccc(-c2nc3ncccn3c2Nc2ccc3c(c2)OCCO3)cc1	0.25	-5	1.1	1	-10
CCC1CCCCN1C(=O)N[C@@H](Cc1ccccc1)C(=O)O (stereo partly drawn)	0.25	-10	1	1.1	-2
O=C(Cn1nc(C(F)F)cc1C1CC1)NCCC1=CCCCC1	1.2	0	0.3	1	68*
O=C(OCC(F)(F)C(F)F)c1ccccc1C(=O)Oc1ccc(F)cc1F	-0.3	76*	0.1	0.2	90*
Fc1ccc(N2CCN(c3ccc4c(C(F)(F)F)cc(C(F)(F)F)nc4n3)CC2)cc1	-0.54	-40	0.8	1.4	21
SMILES	PTK2B oligo ant	CYP2C9 inhib	CYP2C19 activ	CYP2C9 act	CYP2C19 inhib
Cc1ccc(-c2nc3cnccn3c2Nc2ccccc2)o1	x	76*	0.2	0.2	83*
O=C(CCn1nnc2ccccc21)N1CCC(O)(c2cccc(F)c2)CC1	1.4	52*	0.6	0.5	43
O=C(CCN1C(=O)c2ccncc2C1=O)NCc1ccc(Cl)cc1	0.69	19	1	0.8	-3
COc1ccccc1C(=O)N1C(CC(=O)Nc2cc(Cl)ccc2C)C(=O)NC2CCCCC21 (stereo not drawn)	-1.4	26	0.7	0.7	34
Cc1ccc(S(=O)(=O)CC(=O)NC(C)(C)C)cc1	-0.29	x	x	x	x
CCn1c(CSc2nc3ccccc3s2)nc2ccccc21	-0.68	-27	0	1.3	98*
O=C(NCc1ccco1)/C(=C/c1cccnc1)NC(=O)c1ccco1	1.2	-22	1.1	1.2	-8
